In PubChem BioAssay (NCATS):
Where “and” joins values, the source holds several entries; their conditions need not be identical. Equal values may be shown once. Results filed as inconclusive are left out. Where a call stands in place of a potency, no number is given. Calls of active or inactive are those of the source. The call rests on the fitted dose curve.

How the values were obtained:
[1] = Cytotoxicity counterscreen for inhibitors of SARS-CoV-2 cell entry (AID 1645845); further: nearly all actives have a fitted effect of over 50% in size
Outline: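 48 h compound treatment (after 1 h preincubation), HEK293-ACE2 cells, 37 C/5% CO2; ATP luminescence endpoint; normalized to cell wells and media blanks.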

[2] = Primary qHTS to identify inhibitors of SARS-CoV-2 cell entry (AID 1645846); settings: activity change, negative = inhibition: at 57.1 µM (top of the series) unless noted; further: nearly all actives have a fitted effect of over 45% in size
Outline: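 HEK293 cells stably expressing human ACE2, pre-treated 1 h with compound, then infected with MLV particles pseudotyped with Wuhan-Hu-1 spike (C-terminal 19-aa truncation). Luciferase luminescence after 48 h at 37 °C, normalised to spike PP and bald PP.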

| SMILES | Potency [1] | activity change, negative = inhibition [2] | Potency [2] |
| --- | --- | --- | --- |
| CC(C)(C)NC[C@H](O)COc1cccc2c1CCCC2=O | inactive | -5.98% | – |
| CN[C@@H]1[C@H](O)[C@H](NC)[C@H]2O[C@@]3(O)C(=O)C[C@@H](C)O[C@H]3O[C@@H]2[C@H]1O | inactive | – | inactive |
| CC(N=C(NC#N)Nc1ccncc1)C(C)(C)C (stereo unspecified) | inactive | -37.8% | – |
| N#C[C@H]1C[C@H]2C[C@@H]2N1C(=O)[C@@H](N)C12CC3CC(CC(O)(C3)C1)C2 | inactive | -17.5% | – |
| C=CC(N)CCC(=O)O (stereo unspecified) | inactive | – | inactive |
| O=C(O)CCCCC1CCSS1 (stereo unspecified) | inactive | – | inactive |
| Cc1cccn2c(=O)c(-c3nnn[nH]3)cnc12 | inactive | – | inactive |
| CC(=O)N=c1sc(S(N)(=O)=O)nn1C | inactive | -31.8% | – |
| COC(=O)c1cccnc1 | inactive | – | inactive |
| COc1c(N2C[C@@H]3CCCN[C@@H]3C2)c(F)cc2c(=O)c(C(=O)O)cn(C3CC3)c12 | inactive | -24.8% | – |
| CCN[C@H]1CN(CCCOC)S(=O)(=O)c2sc(S(N)(=O)=O)cc21 | inactive | -6.75% | – |
| Nc1ccc(S(=O)(=O)Nc2ccc(Cl)nn2)cc1 | inactive | – | inactive |
| Cc1cc(NS(=O)(=O)c2ccc(N)cc2)no1 | inactive | – | inactive |
| CCn1nc(C(=O)O)c(=O)c2cc3c(cc21)OCO3 | inactive | – | inactive |
| C[C@@H]1O[C@@H](OC[C@H]2O[C@@H](Oc3c(-c4ccc(O)c(O)c4)oc4cc(O)cc(O)c4c3=O)[C@H](O)[C@@H](O)[C@@H]2O)[C@H](O)[C@H](O)[C@H]1O | inactive | – | inactive |
| COC(=O)c1ccc(O)cc1 | inactive | – | inactive |
| O=C(O)C(S)C(S)C(=O)O (stereo unspecified) | inactive | – | inactive |
| CC[N+](CC)(CC)CCOc1cccc(OCC[N+](CC)(CC)CC)c1OCC[N+](CC)(CC)CC | inactive | – | inactive |
| Cc1cc2c(cc1S(N)(=O)=O)S(=O)(=O)CCC2 | inactive | – | inactive |
| Cc1cc2cc3c(C)cc(=O)oc3c(C)c2o1 | inactive | – | inactive |
| NCCCCCC(=O)O | inactive | -19.8% and -25.5% | – |
| O=C(C1CCCCC1)N1CC(=O)N2CCCc3ccccc3C2C1 (stereo unspecified) | inactive | 0.685% | – |
| CCCCCCCCCCCCCCCCCCO | inactive | 0.247% | – |
| CC(=O)OCC(=O)[C@@]1(O)[C@H](C)C[C@H]2[C@@H]3CCC4=CC(=O)C=C[C@]4(C)[C@@]3(F)[C@@H](O)C[C@@]21C | inactive | – | inactive |

| SMILES | Potency [1] | activity change, negative = inhibition [2] | Potency [2] |
| --- | --- | --- | --- |
| Cc1cc(O)cc(C)c1Cl | inactive | – | inactive |
| O=C(O)Cc1cccc2ccccc12 | inactive | – | inactive |
| COc1cnc(NS(=O)(=O)c2ccc(N)cc2)nc1 | inactive | – | inactive |
| C#C[C@]1(O)CC[C@H]2[C@@H]3CCc4cc(OC5CCCC5)ccc4[C@H]3CC[C@@]21C | inactive | -15.1% | – |
| NC(=O)NC1NC(=O)NC1=O (stereo unspecified) | inactive | – | inactive |
| Cc1ccc(C(=O)c2ccc(CC(=O)O)n2C)cc1 | inactive | – | inactive |
| COc1cc(C(=O)NC2CCCNC2)cc(OC)c1OC (stereo unspecified) | inactive | -15.8% | – |
| COc1ccccc1OCC(O)CO (stereo unspecified) | inactive | -15.9% | – |
| CC(C)(C)NC[C@H](O)COc1nsnc1N1CCOCC1 | inactive | -5.6% | – |
| O=C(O)CNC(=O)c1ccccc1 | inactive | – | inactive |
| NC(CS)C(=O)O (stereo unspecified) | inactive | -4.89% | – |
| CC(C)(CO)[C@@H](O)C(=O)NCCCO | inactive | – | inactive |
| CC(=O)N(c1onc(C)c1C)S(=O)(=O)c1ccc(N)cc1 | inactive | – | inactive |
| Cc1ccc(Cl)c(Nc2ccccc2C(=O)O)c1Cl | inactive | -1.76% | – |
| CC(=O)CC/C=C(\C)CC/C=C(\C)CC/C=C(\C)CCC=C(C)C | inactive | -24.7% | – |
| O=C(/C=C/c1ccccc1)OCc1ccccc1 | inactive | -14.8% | – |
| Nc1ccc(S(=O)(=O)Nc2ccnn2-c2ccccc2)cc1 | inactive | 4.82% [at 27.1 µM] | – |
| C#C[C@]1(O)CC[C@H]2[C@@H]3CCC4=CC(=O)CC[C@@H]4[C@H]3CC[C@@]21CC | inactive | – | inactive |
| CN1C(=O)OC(C)(C)C1=O | inactive | – | inactive |
| CC1c2ccccc2CN1NC(=O)c1ccc(Cl)c(S(N)(=O)=O)c1 (stereo unspecified) | inactive | -22.6% | – |
| Cc1c(NC(=O)c2cccnc2)c(=O)n(-c2ccccc2)n1C | inactive | – | inactive |
| CN/C(=C\[N+](=O)[O-])NCCSCc1csc(CN(C)C)n1 | inactive | – | inactive |
| CCOc1ccc(NS(=O)(=O)c2ccc(N)cc2)nn1 | inactive | -12.4% | – |
| CC1CCN(CCCC(=O)c2ccc(F)cc2)CC1 | inactive | -25% | – |
